# Data reported in PubChem BioAssay AID463190 (Sanford-Burnham Center for Chemical Genomics, 2010).
# About 7,300 (2.2%) of roughly 330,000 compounds were called active.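 How the source made its calls: active means inhibition of at least 40%; inactive means the rest.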 Many of the other results were omitted from the sample, so actives are more common in it than they were.
# Assay: growth inhibition of tim10-1 ts yeast – luminescence, uHTS, primary screen (AID 463190);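 further: mutant grown at 25 °C; 0% = DMSO wells with yeast and 100% = wells holding no yeast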
# Settings: S. cerevisiae tim10-1 ts strain growth, BacTiter-Glo, 24 h; at 20 µM; stronger effect = higher value
row,Structure (SMILES),inhibition
1,Nc1ccccc1SC(C[N+](=O)[O-])c1ccccc1 (stereo not drawn),48.9% (active)
2,Cc1ccc(C(=O)N/C(=C/c2cccs2)C(=O)N2CCCCC2)cc1,19.1% (inactive)
3,COC(=O)/C=C/C(=O)NCc1ccco1,-3.84% (inactive)
4,COCCNC(=O)CSc1nc2c(n1-c1ccccc1)CCCC2,12% (inactive)
5,CCOC(=O)C1=C(c2ccccc2)NC(=O)NC1c1cc(OCC)c(O)c([N+](=O)[O-])c1 (stereo not drawn),-5.37% (inactive)
6,COc1ccc(C(=O)C2CCCN(C(=O)c3cc4nc(C)cc(C)n4n3)C2)cc1F (stereo not drawn),26.4% (inactive)
7,O=[N+]([O-])c1c(NCCO)cc(Sc2nc3ccccc3s2)c2nonc12,42.6% (active)
8,COc1ccc(NS(=O)(=O)c2ccc3oc(SCC(N)=O)nc3c2)cc1,6.21% (inactive)
9,Cc1ccc2c(c1)nnc1nnc(SCC(=O)O)n12,-10.5% (inactive)
10,Cn1c(SCc2nc3ccccc3s2)nnc1-c1ccc2c(c1)OCO2,-2.97% (inactive)
11,O=C(CSc1nnc(Cn2cnc3ccccc32)o1)c1ccccc1,24.1% (inactive)
12,COc1ccccc1/C=C/C(=O)NC1CC2CCC1C2 (stereo not drawn),19.5% (inactive)
13,CCOC(=O)c1ccccc1CN1C(=O)c2ccccc2S1(=O)=O,43.5% (active)
14,O=C(O)C(c1ccccc1)C1(O)CCCCC1 (stereo not drawn),2.11% (inactive)
15,Cc1cc(C)n(CCNCc2c(C(=O)N3C[C@@H](C)O[C@@H](C)C3)nc3ccc(Cl)cn23)n1,5.77% (inactive)
16,CCOC(=O)C/C(C)=N\Nc1ccc([N+](=O)[O-])cc1[N+](=O)[O-],44.5% (active)
17,CC(C)N(C(=O)CN1CCN(S(=O)(=O)c2ccc(Br)s2)CC1)C(C)C,16.4% (inactive)
18,CCOC(=O)c1ccc(N2C(=O)CC(N3CC(C)OC(C)C3)C2=O)cc1 (stereo not drawn),29.9% (inactive)
19,COC(=O)c1cc(OCC(=O)NC2CCCc3ccccc32)cc(C(=O)OC)c1 (stereo not drawn),11.9% (inactive)
20,CCN(CC)C(=O)Oc1ccc(OC(=O)N(CC)CC)cc1,32.3% (inactive)
21,COc1ccc(-c2cc(C3CCN(c4ncccc4[N+](=O)[O-])CC3)[nH]n2)cc1,49.2% (active)
22,N/C(=N\OC(=O)CCCC(=O)O)c1ncc(C(F)(F)F)cc1Cl,1.66% (inactive)
23,O=C(/C=C/c1c(F)cccc1Cl)Nc1nn[nH]n1,10.7% (inactive)
24,CCOc1ccc(C2C(C#N)=C(N)N(N(C)C)C3=C2C(=O)CCC3)cc1 (stereo not drawn),12.1% (inactive)
25,CC(=O)N1CCN(CC(=O)Nc2ccc(SC(F)F)cc2)CC1,-0.192% (inactive)
26,COc1ccc(NS(=O)(=O)c2ccc(Oc3c(C#N)cccc3C#N)cc2)cc1,-28.8% (inactive)
27,O=C(/C=C/Sc1ncn[nH]1)c1ccc(Cl)cc1,61.4% (active)
28,CCn1c(C)cc(=O)cc1-c1ccc(Cl)cc1,8.56% (inactive)
